LMP1 NFkB inh – inhibitors of Epstein-Barr LMP1-induced NF-kappaB reporter; 350,000 compounds, 0.69% hits; inhibition, % at 12.5 µM; LMP1-induced NF-kappaB luciferase reporter cells, luminescence; in the data active = inhibition above about 41%; inconclusive = no clear call, values can overlap the other calls;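 also: 0% = neutral control wells and 100% = reference inhibitor control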
TRPM1 prom inh – MITF TRPM1 promoter inhibition in SK-MEL-5 cells; SK-MEL-5 TRPM1 promoter luciferase, 24 h; inhibition, % at 12.5 µM; 330,000 compounds, 0.83% hits;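 active = mean inhibition across replicates of 60% or more, whatever share of single replicates reaches that level; inconclusive = some that reach 60%, reason not given; inactive = mean inhibition across replicates below 60%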
PAX8 reporter – lowers PAX8-driven luciferase in RMG-I cells; RMG-I TPO-luciferase reporter, SteadyGlo, 24 h; 360,000 compounds, 1.2% hits; inhibition, % at 12.6 µM;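 active = mean replicate inhibition at least 60% with every replicate also reaching 60%; inconclusive = only one of the two criteria is met; inactive = mean below 60% and not all replicates reaching 60%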;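 also: luciferase light reporting Pax8 driven TPO promoter activity; plate controls were median of neutral control wells for no effect and mitoxantrone controls for full effect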
Shn3 inh set2 – reduces Shn3 3'UTR luciferase signal in osteoblasts; Clone20 osteoblast Shn3 3'UTR firefly luciferase, 24 h; inhibition, % at 12.5 µM; 360,000 compounds, 0.52% hits; AID 588674;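 active = mean inhibition of at least 75% with every replicate also reaching 75%; inconclusive = mean inhibition at least 75% but some replicate below; inactive = mean inhibition below 75%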;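 also: 0% = median of neutral control wells and 100% = pilot-screen positive control compound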
aSyn UTR inh – 5' untranslated region of α-synuclein, MLPCN primary screen | 300,000 compounds, 0.82% hits | alpha-synuclein 5'UTR reporter, inhibitor activity | inhibition, % (tested at 7.5 µM); in the data active = inhibition above about 60%; inconclusive = no clear call, values can overlap the other calls;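 also: H4 neuroglioblastoma cells stably carrying SNCA 5'UTR luciferase fusion; 0% = DMSO wells and 100% = positive control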
* = called active by the depositor; ? = inconclusive; · = not tested or not shown. Shown are actives, neighbours in structure and some others; about 2.1% of the full set was active somewhere.

SMILES	LMP1 NFkB inh	TRPM1 prom inh	PAX8 reporter	Shn3 inh set2	aSyn UTR inh
COc1cccc(NC(=O)C(NCCc2ccc(S(N)(=O)=O)cc2)c2ccccc2)c1 (stereo not drawn)	-7.4	19.4	74.4*	8.0	31.4
Cc1cc(C)cc(-n2nnn(C3C/C(=N/NC(N)=S)C4OCC3O4)c2=S)c1 (stereo not drawn)	1.4	7.3	4.6	-8.5	-2.4
Cc1ccc(Cl)cc1Nc1nc(-c2sc(NC(=O)c3ccco3)nc2C)cs1	8.8	68.1*	86.2*	8.2	8.2
O=C(N[C@@H](Cc1ccccc1)C(=O)N[C@@H](Cc1ccccc1)C(=O)O)OCc1ccccc1	-0.1	9.0	19.7	3.1	1.0
OC(COc1ccc(OCC(O)CN2CCCCCC2)cc1)CN1CCCCCC1 (stereo not drawn)	-2.9	-2.3	·	-5.5	-17.1
Cc1cccc(OCc2nc(C#N)c(NCc3ccc4c(c3)OCO4)o2)c1	-17.4	-10.5	·	-4.2	-18.5
CCn1c(O)c(N=NC(=O)Cc2csc(N3CCOCC3)n2)c2ccccc21	1.8	-11.3	5.1	-11.2	12.3
C[C@H]1CCCCO[C@H](CN(C)Cc2ccc(C(F)(F)F)cc2)[C@@H](C)CN([C@@H](C)CO)C(=O)c2cc(NC(=O)Cc3ccccc3)ccc2O1	·	·	76.2*	·	·
C[C@H]1CN([C@@H](C)CO)C(=O)c2cc(NC(=O)Nc3cccc4ccccc34)ccc2O[C@H]1CN(C)Cc1ccc2c(c1)OCO2	·	·	26.6	·	·
C[C@@H]1CN([C@H](C)CO)S(=O)(=O)c2ccc(C#C[C@@H](C)O)cc2O[C@H]1CN(C)C(=O)c1ccncc1	·	·	2.4	·	·
C[C@H](CO)N1C[C@H](C)[C@H](CN(C)C(=O)c2ccccc2)OCCCC[C@H](C)Oc2ccc(NC(=O)Nc3ccc(C(F)(F)F)cc3)cc2C1=O	·	·	104.1*	·	·
Cc1ccccc1NC(=O)c1cccc2nc3ccccc3nc12	4.6	65.7*	9.7	8.4	34.7
Cc1ccsc1C(=O)N1CCC1(C)C(=O)NCc1cccc2ccccc12 (stereo not drawn)	·	·	16.9	10.8	·
CCc1ccc(NC(=O)Nc2ccon2)cc1	-17.8	-59.7	-96.1	-49.5	-136.0
CSc1ccc(COC(=O)c2cc([N+](=O)[O-])ccc2N2CCOCC2)cc1	9.8	67.1*	96.5*	36.1	66.9*
CCCCCCCn1c(NC(=O)CC)nc2ccccc21	26.6	14.4	49.4	20.4	68.1*
O=C(NCc1ccco1)c1nc2c(nnn2Cc2ccccc2Cl)c(=O)[nH]1	31.2	71.8*	·	11.1	32.9
COc1ccc(N2CCN(Cc3nc(-c4ccc(Cl)cc4Cl)no3)CC2)cc1	-10.9	5.3	·	-24.0	-18.1
COc1cc(NC2c3ccccc3C(=O)N2c2ccc(C)cn2)cc(OC)c1OC (stereo not drawn)	-11.3	·	-69.1	-52.7	-76.9
CCOC(=O)/C=c1/s/c(=C/c2ccc3cc(OC)ccc3c2)c(=O)n1CC(=O)NCC1CCCO1 (stereo not drawn)	-1.8	53.5	28.1	59.0	·
Cc1cccc(Nc2ccc(S(=O)(=O)N3CCOCC3)cc2[N+](=O)[O-])c1	0.5	5.8	8.7	-49.2	·
C[C@@H]1CCCCO[C@H](CN(C)CC2CCCCC2)[C@H](C)CN([C@@H](C)CO)C(=O)c2cc(NC(=O)Nc3ccccc3)ccc2O1	·	·	78.4*	·	·
C[C@H]1CN([C@@H](C)CO)S(=O)(=O)c2ccc(C#Cc3ccccc3)cc2O[C@H]1CN(C)C(=O)Nc1ccc2c(c1)OCO2	·	·	55.2	·	·
COc1cc(/C=C/C(=O)c2ccc3c(c2)OCO3)cc(Cl)c1O	2.2	0.5	-8.8	-13.4	-34.5
COc1ccc(-c2cn(CC[C@@H]3CC[C@@H](NC(=O)Cc4ccccn4)[C@@H](CO)O3)nn2)cc1	·	·	62.1*	·	·
SMILES	LMP1 NFkB inh	TRPM1 prom inh	PAX8 reporter	Shn3 inh set2	aSyn UTR inh
Cc1cccc(NC(=S)N=Nc2c(O)n(C)c3ccc(S(=O)(=O)N4CCOCC4)cc23)c1	?	15.1	·	70.1	83.4*
COc1cccc(/C=N/Nc2cc(N3CCOCC3)ncn2)c1O	23.3	-6.1	33.0	75.1	72.2*
COc1cc(NC(=O)COC(=O)CNC(=O)c2ccc(C)s2)cc(OC)c1	-2.0	1.8	16.2	9.9	-6.8
COc1cccc(C(=O)Nc2ccc3[nH]c(=O)[nH]c3c2)c1OC	3.1	39.7	-5.5	-23.1	67.8*
N#C[C@H]1[C@@H](c2ccc(C#Cc3ccc(F)cc3)cc2)[C@H](CO)N1C(=O)Nc1ccc(F)cc1	·	·	93.6*	·	·
Cc1oc(=O)c(NC(=O)c2ccc(Cl)cc2)cc1C(=O)c1ccccc1	-3.6	-4.4	-1.0	94.4*	-59.1
Cn1cc(/C=C(\C(=O)O)C(C(=O)O)=C2CCCCC2)c2ccccc21	-9.0	10.4	94.9*	8.8	-0.5
C[C@@H]1CN([C@@H](C)CO)C(=O)Cc2cc(NS(=O)(=O)c3cn(C)cn3)ccc2O[C@H]1CN(C)Cc1ccc2c(c1)OCO2	·	·	-0.2	·	·
CN1CCN(CCCNC(=O)c2ccc3c(c2)N(Cc2ccc(F)cc2)CCS3)CC1	67.4*	-11.6	-6.2	-20.8	2.0
C[C@@H]1CN([C@@H](C)CO)C(=O)Cc2cc(N(C)C)ccc2O[C@H]1CN(C)Cc1ccc(Cl)c(Cl)c1	·	·	71.1*	·	·
CCOc1ccc(C(CC(=O)O)NC(=O)c2sc3ccccc3c2Cl)cc1 (stereo not drawn)	51.5*	-28.4	15.6	6.1	-10.5
COc1ccc(-c2cn(CC[C@H]3CC[C@H](NC(=O)Cc4ccccn4)[C@H](CO)O3)nn2)cc1	·	·	54.9	·	·
O=C1CN(C(=O)COc2cccc(F)c2)c2ccccc2N1	·	·	11.8	·	4.9
CN(Cc1c(F)cccc1Cl)C(=O)C1=CC=CN2CCS(=O)(=O)N=C12	-2.9	3.4	-8.7	-18.9	·
Cc1c(N/N=C(\C#N)C(=O)c2ccc(Cl)cc2)c(=O)n(-c2ccccc2)n1C	-4.8	51.3	64.5*	89.8*	86.3*
O=C(COc1ccccc1Cl)N1CCN(c2ncccn2)CC1	-0.6	5.4	·	5.9	-9.9
O=C(COC(=O)CN=C1NS(=O)(=O)c2ccccc21)Nc1ccccc1OC(F)F	1.5	6.4	13.3	-13.5	-17.9
COC(=O)c1ccc(/C=C(\C#N)C(=O)NC(C)c2ccccc2)cc1 (stereo not drawn)	9.2	81.3*	11.4	37.7	-31.9
COc1ccccc1N1C(=NC(=O)C(C)Oc2ccccc2)SC2CS(=O)(=O)CC21 (stereo not drawn)	-0.4	-9.5	12.8	10.9	-9.7
O=C(c1cccc(F)c1)N1CCCCN2[C@H](C1)[C@@H](c1ccc(-c3ccc(F)cc3)cc1)[C@@H]2CO	·	·	65.1*	·	·
Oc1c(C(Nc2ccccn2)c2ccccn2)ccc2cccnc12 (stereo not drawn)	31.6	70.7*	37.0	84.1	54.3
c1ccc2c(c1)COc1c3cc4c(cc3nn1-2)OCO4	-47.0	·	-115.9	-58.1	·
CN1CCN(Cc2nc3ccccc3c(=O)n2Cc2nc(-c3ccc([N+](=O)[O-])cc3)cs2)CC1	-1.5	66.1*	55.1	-4.6	9.6
COc1cccc(N(C(=O)c2ccco2)c2nc(-c3sc(NC(=O)c4ccco4)nc3C)cs2)c1	-12.9	73.4*	99.4*	-9.5	44.5
COc1ccc(C(=O)/C=C2\C(=O)Nc3ccc(Br)cc32)cc1	9.1	1.0	22.0	36.6	·
CCCc1nc([N+](=O)[O-])c(S(=O)(=O)c2ccccc2)n1CC(C)C	10.9	53.7	86.0*	90.8*	-18.2
C(=N\Nc1ccc2ccccc2n1)/c1ccc2c(c1)OCCO2	61.1*	89.5*	73.0*	31.8	108.4*
CCC1Nc2ncnc(N3CCc4ccccc4C3)c2N(Cc2ccc(Cl)cc2)C1=O (stereo not drawn)	-6.3	11.8	10.3	-17.2	·
